# Test results as given in the supplement of paper PMC12067093, “Discovery and optimisation of a covalent ligand for TRIM25 and its application to targeted protein ubiquitination” (Chemical Science, 2025).
# Of roughly 21,000 targets only a part is listed; those with the largest changes were picked by preference.
# Molecular target: TMLHE_Q9NVH6_51_SLTCAWQQHEDHFELK (UniProt Q9NVH6)
# Test: probe-labelled cysteine peptide fold change vs DMSO (competition) (log2 fold change); higher = less target engagement (more negative = stronger competition)
# Details: THP-1, incubation time: 4 h
# 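Note: competitive profiling in live THP-1 cells: cysteine peptides tagged with an iodoacetamide desthiobiotin (IA-DTB) probe, intensity after compound treatment relative to DMSO-treated cells.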
# Chain of UniProt Q9NVH6 (Q9NVH6 whole entry, looked up): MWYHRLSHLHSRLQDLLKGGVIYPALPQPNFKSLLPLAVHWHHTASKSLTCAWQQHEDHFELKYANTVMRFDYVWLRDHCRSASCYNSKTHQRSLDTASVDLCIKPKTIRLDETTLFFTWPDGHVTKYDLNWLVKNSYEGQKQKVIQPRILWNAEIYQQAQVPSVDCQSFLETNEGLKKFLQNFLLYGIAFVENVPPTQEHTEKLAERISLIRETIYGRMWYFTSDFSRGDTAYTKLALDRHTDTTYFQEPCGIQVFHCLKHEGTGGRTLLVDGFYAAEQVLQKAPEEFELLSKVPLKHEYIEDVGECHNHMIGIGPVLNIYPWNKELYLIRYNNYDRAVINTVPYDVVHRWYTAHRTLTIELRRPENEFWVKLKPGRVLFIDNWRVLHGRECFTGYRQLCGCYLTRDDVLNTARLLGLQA
compound,measurement,setting,value
Cc1cc(C(=O)N2CCCN(C(=O)CCl)CC2)ccc1-c1ccccc1 [compound 10],probe-labelled cysteine peptide fold change,10 µM,-0.0542
same,probe-labelled cysteine peptide fold change,50 µM,-0.13
